A short description of assay [1]: qHTS assay for small molecule agonists of the p53 signaling pathway (AID 651631; calls by dose curve; further: nearly all actives have a fitted effect of over 15% in size; further: potency means the concentration at half of the fitted maximal effect). In a few lines:
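Agonist mode screen using a stably integrated beta-lactamase gene under p53 response elements in HCT-116 cells. Compound exposure lasts 16 h at 37 °C; fluorescence intensity is measured following 2 h FRET substrate loading.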
Background: In qHTS, concentration-response curves come from the screen itself.

A short description of assay [2]: qHTS assay for small molecule agonists of the p53 signaling pathway - cell viability (AID 651633; calls by dose curve; further: nearly all actives have a fitted effect of over 30% in size; further: potency means the concentration at half of the fitted maximal effect). The gist of the method: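 p53RE-bla cells, seeded at 4,000 per well and rested 5 h at 37 C/5% CO2, received compounds in DMSO for 16 h at 37 C. CellTiter-Glo was then added, and luminescence was read after 30 min at room temperature to gauge cytotoxicity.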
Assay [3] can be described thus: qHTS assay for small molecules that induce genotoxicity in human embryonic kidney cells expressing luciferase-tagged ATAD5 - cell viability (AID 651634; calls by dose curve; further: nearly all actives have a fitted effect of over 25% in size; further: potency means the concentration at half of the fitted maximal effect). In a few lines:
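HEK293T cells carrying luciferase-tagged ATAD5, 2,000 cells/well, exposed to compound for 15.5 hr at 37C. Viability read as live-cell protease activity by CellTiter-Fluor fluorescence after 30 min at 37C.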

A short description of assay [4]: qHTS assay for small molecule disruptors of the mitochondrial membrane potential - cell viability (AID 720634; calls by dose curve;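 further: human HepG2 liver cancer cells; series mostly up to about 83 µM; nearly all actives have a fitted effect of over 20% in size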). In a few lines:
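HepG2 cells, 2,000 per well, attached overnight, then treated 1 hr at 37 C, 5% CO2. Viability read as ATP by CellTiter-Glo luminescence after 30 min at room temperature. Read in the same wells as the m-MPI membrane-potential dye assay.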

Assay [5] is described as follows: qHTS assay for small molecule disruptors of the mitochondrial membrane potential (AID 720635). Further: potency means the concentration at half of the fitted maximal effect. In a few lines:
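HepG2 cells (2,000/well) attached overnight at 37C, then took compound for 1 hr at 37C, 5% CO2. Mito-MPS dye was added for 30 min; fluorescence was read at 490/535 nm (monomers) and 540/590 nm (aggregates).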

Assay [6] can be described thus: qHTS assay to test for compound auto fluorescence at 590 nm (red) in HepG2 cells (AID 720674). In a few lines: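 Compound auto-fluorescence is scored relative to Rose Bengal sodium, measured at 540/590 nm in live HepG2 cultures after 1 hr compound contact (37 C, 5% CO2).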
A short description of assay [7]: qHTS assay to test for compound auto fluorescence at 535 nm (green) in HepG2 cells (AID 720675).
Assay [8] in a line: qHTS assay to test for compound auto fluorescence at 460 nm (blue) in HEK293 cells (AID 720678). The gist of the method:
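Triamterene serves as the blue fluorophore standard. Compound signal at 405/460 nm is read in HEK293 wells (2,000 cells, 10% dialyzed FBS) after overnight treatment at 37C.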

Assay [9] in a line: qHTS assay to test for compound auto fluorescence at 590 nm (red) in HEK293 cells (AID 720679). The gist of the method: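 We plated HEK293 cells in 10% dialyzed FBS medium, let them adhere for 4-5 hr, then added 23 nL compound. Overnight at 37C and 5% CO2 preceded fluorescence measurement at 540/590nm.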
A short description of assay [10]: qHTS assay to test for compound auto fluorescence at 535 nm (green) in HEK293 cells (AID 720680).
Assay [11] in a line: qHTS assay to test for compound auto fluorescence at 460 nm (blue) in HEK293 cell free culture (AID 720681). The gist of the method: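 Test compounds were pinned into cell-free culture medium (DMEM with 10% FBS) and fluorescence was read directly at Ex/Em 405/460 nm. Signals were expressed as fluorescence equivalents of triamterene, with DMSO vehicle as control.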
A short description of assay [12]: qHTS assay to test for compound auto fluorescence at 535 nm (green) in HEK293 cell free culture (AID 720682). In a few lines:
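No cells present: wells hold DMEM supplemented with 10% FBS, into which compound or vehicle is pinned. Green emission is then recorded (485 nm excitation, 535 nm emission) and scaled to fluorescein.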

Assay [13] in a line: qHTS assay to test for compound auto fluorescence at 590 nm (red) in HEK293 cell free culture (AID 720683). In a few lines: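 Tox21 10K library compounds were pinned into cell-free DMEM with 10% FBS and fluorescence was read at excitation 540 nm. Activity is expressed as Rose Bengal sodium equivalency.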
Assay [14] in a line: qHTS assay to test for compound auto fluorescence at 590 nm (red) in HepG2 cell free culture (AID 720684). The gist of the method:
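Red fluorescence (540 nm excitation, 590 nm emission) was measured after compound transfer into cell-free MEM supplemented with 10% FBS. Values are equivalencies against Rose Bengal sodium.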

Assay [15] is described as follows: qHTS assay to test for compound auto fluorescence at 460 nm (blue) in HepG2 cell free culture (AID 720685). In a few lines:
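Compound (23 nL) or DMSO pinned into cell-free MEM with 10% FBS; blue fluorescence read at 405/460 nm excitation/emission, expressed as auto-fluorescence equivalency to triamterene.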

Assay [16] is described as follows: qHTS assay to test for compound auto fluorescence at 460 nm (blue) in HepG2 cells (AID 720687). The gist of the method: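 Cells (2,000/well in MEM with 10% FBS) attached overnight at 37 C, then were exposed to compound or DMSO for 1 hr at 37 C, 5% CO2. Fluorescence read at Ex/Em 405/460 nm, expressed as triamterene-equivalent signal.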
The target of assay [17] is Glucocorticoid receptor (Homo sapiens) (UniProt P04150). The experiment in a line: qHTS assay to identify small molecule agonists of the glucocorticoid receptor (GR) signaling pathway (AID 720691; active means well fitted activation curve with a large enough effect in the signal ratio in the repeat runs, not every such curve was filed as active; the % refers to the signal ratio). The gist of the method: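 GR-bla HeLa cells carrying a GRE-driven beta-lactamase reporter, exposed to compounds for 18 h at 37 C. Reporter activation read as fluorescence after 2 h with LiveBLAzer B/G FRET substrate at room temperature.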
Chain of Glucocorticoid receptor (Homo sapiens) (P04150 whole entry, looked up): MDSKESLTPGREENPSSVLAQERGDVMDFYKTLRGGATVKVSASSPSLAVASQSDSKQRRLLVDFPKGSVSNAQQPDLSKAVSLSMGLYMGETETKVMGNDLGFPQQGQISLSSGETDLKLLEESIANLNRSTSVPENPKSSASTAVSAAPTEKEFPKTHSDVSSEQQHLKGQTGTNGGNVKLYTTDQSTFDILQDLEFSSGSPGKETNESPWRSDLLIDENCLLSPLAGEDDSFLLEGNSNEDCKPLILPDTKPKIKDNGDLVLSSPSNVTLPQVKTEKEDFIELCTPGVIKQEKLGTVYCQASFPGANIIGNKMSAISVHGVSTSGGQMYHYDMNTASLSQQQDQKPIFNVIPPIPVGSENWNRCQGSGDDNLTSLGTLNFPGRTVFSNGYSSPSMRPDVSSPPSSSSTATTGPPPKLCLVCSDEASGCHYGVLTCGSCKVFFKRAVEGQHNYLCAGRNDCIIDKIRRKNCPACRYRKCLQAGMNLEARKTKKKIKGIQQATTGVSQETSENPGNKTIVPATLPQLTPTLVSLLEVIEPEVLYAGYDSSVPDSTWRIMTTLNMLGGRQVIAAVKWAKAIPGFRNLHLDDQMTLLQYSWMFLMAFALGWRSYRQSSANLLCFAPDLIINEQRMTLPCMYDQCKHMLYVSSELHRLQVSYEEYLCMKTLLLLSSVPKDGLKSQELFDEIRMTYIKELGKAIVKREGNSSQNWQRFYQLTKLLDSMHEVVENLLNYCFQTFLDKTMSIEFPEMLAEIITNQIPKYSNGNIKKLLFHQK

For assay [18] the target is unchanged. The experiment in a line: qHTS assay to identify small molecule antagonists of the glucocorticoid receptor (GR) signaling pathway (AID 720692; active means well fitted inhibition curve with a large enough effect in the signal ratio in the repeat runs, not every such curve was filed as active; the % refers to the signal ratio). The gist of the method:
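GR-bla HeLa cells carrying a GRE-driven beta-lactamase reporter received compound after 4 h plating, then dexamethasone (5 nM final). After 18 h at 37C, the FRET substrate was loaded for 2 h at room temperature and fluorescence read.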

Assay [19] is described as follows: qHTS assay to test for compound auto fluorescence at 535 nm (green) in HepG2 cell free culture (AID 720686).
The nature of assay [20]: qHTS assay for small molecules that induce genotoxicity in human embryonic kidney cells expressing luciferase-tagged ATAD5 (AID 651632). Further: nearly all actives have a fitted effect of over 15% in size. The gist of the method:
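HEK293T cells carrying luciferase-tagged ATAD5 were given compound or DMSO vehicle and incubated 16 hr at 37C, 5% CO2. Luciferase activity was read after 30 min at room temperature with Amplite; a rise signals genotoxic stress.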

For eight molecules, Potency and outcome results are on record in PubChem BioAssay (Tox21).

The structures appear in SMILES notation. Where “and” joins values, the source holds several entries; their conditions need not be identical. Equal values may be shown once. Inconclusive results are not listed. A structure can be active in one record and inactive in another. Calls of active or inactive are those of the source. Unless noted, the call rests on the fitted dose curve; in most records, active means well fitted curve in the direction sought with a large enough effect in the repeat runs; inconclusive means weak or mixed curves; inactive means no such curve, though single readings can be large; an effect the other way counts as inactive or inconclusive.

For `O=c1cc[nH]c(=S)[nH]1`, the Potency result in assay [1], in [2], in [3], in assay [4], in [5] and in [17] was “inactive” each time. Moreover, the outcome in assay [6], in assay [7], in assay [8], in assay [9], in assay [10] and in [11] was inactive. Also, the outcome in assay [12], in assay [13], in [14], in assay [15], in assay [16] and in assay [18] was inactive.

For the molecule `CNC[C@H](O)c1cccc(O)c1`, the Potency entry in assay [1], in assay [2], in assay [3], in [4] and in [5] was “inactive” in each case. For the same molecule, the molecule was classed as inactive in assay [6], in [7], in [8], in assay [9], in [10] and in assay [11]. In addition, the result in [12], in assay [13], in [14], in assay [15] and in [19] was inactive.

On to `Nc1ccc(O)c(C(=O)O)c1`, for which the Potency entry in [1], in assay [2], in [3], in assay [4], in assay [5] and in assay [17] was “inactive” throughout. Besides, the outcome in assay [6], in assay [7], in assay [8], in [9], in assay [10] and in assay [11] was inactive. Also, the call in assay [12], in assay [13], in assay [14], in assay [15], in [19] and in assay [18] was inactive.

In the case of `CCCCCCCCCCCCCCCC(=O)O`, the Potency entry in assay [1], in [2], in assay [3], in assay [4], in assay [5] and in [17] was “inactive” each time. The molecule was called inactive in [6], in [7], in [8], in assay [9], in assay [10] and in assay [11]. The call in assay [12], in assay [13], in assay [14], in [15], in assay [19] and in assay [18] was inactive.

As for `Oc1ccc(/C=C/c2cc(O)cc(O)c2)cc1`, the Potency in assay [1] was 54.5 µM (active); in [2], “inactive and 54.5 µM (active)”; in [3], 24.3 µM (active); in assay [5] it was 2.11 µM (active) and 692 nM (active) and 969 nM (active). For the same molecule, in assay [4], the Potency entry is “inactive”. Moreover, the call in assay [6], in [7], in [8], in assay [9], in [10] and in [11] was inactive. Besides, the call in [12], in assay [13], in assay [14] and in assay [15] was inactive.

As to `O=c1ccc2ccccc2o1`, the Potency entry in assay [1], in [20], in assay [2], in assay [3], in assay [4] and in assay [5] was “inactive” throughout. Also, the result in assay [6], in [7], in assay [8], in assay [9], in assay [10] and in assay [11] was inactive. The molecule was classed as inactive in assay [12], in [13], in assay [14], in assay [15], in assay [19] and in assay [16].

Consider `CC(O)CO` (centres undefined), for which the Potency result in [1], in assay [20], in assay [2], in [3], in [4] and in assay [5] was “inactive” in each case. Also, the Potency result in assay [17] was “inactive”. Further, the result in assay [6], in assay [7], in [8], in [9], in [10] and in assay [11] was inactive. The molecule was called inactive in assay [12], in assay [13], in assay [14], in [15] and in assay [18].

Consider `NC(N)=NC(=O)c1nc(Cl)c(N)nc1N`, for which the Potency entry in [1], in [2], in assay [3], in assay [4], in assay [5] and in assay [17] was “inactive” throughout. Also, the call in assay [6], in assay [7], in [8], in assay [9], in assay [10] and in assay [11] was inactive. Besides, the molecule was classed as inactive in assay [12], in [13], in assay [14], in assay [15], in [19] and in assay [18].
